# Source: PubChem BioAssay (The Scripps Research Institute Molecular Screening Center)
# Only some compounds are listed: those with a hit (about 3.4% of all), similar ones and a draw of the others.
# TEAD-YAP inh: TEAD-YAP interaction inhibition, primary screen, TEAD-YAP interaction inhibitor project, luminescence, HEK-TIYL cells; TEAD-Gal4/YAP UAS-luciferase luminescence; inhibition, % at 9.12 µM; AID 1259422, 2018; 640,000 compounds, 1.4% hits; in the data active = inhibition above about 32%
# GPR151 ag: activators of human GPR151, primary screen, cell-based, PathHunter beta-arrestin, luminescence. PathHunter beta-arrestin GPR151 cells. G-protein coupled receptor 151 (Homo sapiens), Q8TDV0. AID 1508602, 2020. 650,000 compounds, 1% hits. activation, % at 11.2 µM; in the data active = activation above about 4.9%
# MITF primary: MITF inhibitors, primary screen, biochemical, AlphaScreen, human. inhibition, % at 2.6 µM. Microphthalmia-associated transcription factor (Homo sapiens), O75030. AlphaScreen MITF homodimerization, bead proximity signal. AID 1259374, 2018. 650,000 compounds, 0.91% hits; in the data active = inhibition above about 50%
# Target sequence (O75030 whole entry, looked up): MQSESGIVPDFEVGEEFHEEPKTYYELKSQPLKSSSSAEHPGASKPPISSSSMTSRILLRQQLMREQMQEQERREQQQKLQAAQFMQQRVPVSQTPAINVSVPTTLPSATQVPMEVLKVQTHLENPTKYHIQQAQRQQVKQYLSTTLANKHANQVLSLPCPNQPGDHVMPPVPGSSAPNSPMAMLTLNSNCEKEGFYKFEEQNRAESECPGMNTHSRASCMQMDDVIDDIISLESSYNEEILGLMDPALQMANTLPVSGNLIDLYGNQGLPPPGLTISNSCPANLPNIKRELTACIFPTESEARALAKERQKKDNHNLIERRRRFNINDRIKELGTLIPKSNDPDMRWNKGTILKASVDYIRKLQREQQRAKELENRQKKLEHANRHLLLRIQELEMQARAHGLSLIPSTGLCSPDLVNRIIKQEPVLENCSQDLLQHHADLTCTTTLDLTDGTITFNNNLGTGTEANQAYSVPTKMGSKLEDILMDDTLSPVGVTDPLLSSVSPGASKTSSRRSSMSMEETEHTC
# FBW7 activator: FBW7 E3 ligase activators, primary screen, biochemical, AlphaScreen, human; F-box/WD repeat-containing protein 7 (Homo sapiens), Q969H0; AlphaScreen FBW7–phospho-cyclin E peptide binding, activator screen; normalized activity (activation), % at 26.1 µM; 650,000 compounds, 0.13% hits; AID 1259310, 2017; in the data active = normalized activity above about 1.9%;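 note: purified mutant Fbw7 with reduced substrate affinity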
# Numbers stand for hits; - = inactive.
SMILES,TEAD-YAP inh,GPR151 ag,MITF primary,FBW7 activator
O=c1c(-c2nncn2-c2ccccc2)coc2c(O)c(O)ccc12,-,-,53,-
O=c1c2c(-c3ccccc3)csc2nc2c3ccccc3c(NCCO)nn12,-,-,-,-
COc1ccc(-n2nc(C(=O)NCC(=O)N3CCCC3)c3ccccc3c2=O)cc1,-,-,-,-
COc1cc(C(=O)Nc2sc3c(c2C#N)CCN(C(C)=O)C3)cc(OC)c1OC,-,-,-,-
O=C(Cn1c(=O)c2cccn2c2cccnc21)NCCN1CCOCC1,-,-,-,-
COc1ccc(C2=NN3C(C2)c2cccc(OC)c2OC3c2ccc(OC)cc2)cc1 (configuration not stated),-,-,-,-
O=C(Cc1cn(-c2ccc(Nc3ccccc3)nn2)c2ccccc12)NCCOc1ccccc1,-,-,-,-
COc1nc(NCC(C)C)nc(Oc2ccc(=O)n(-c3ccccc3)n2)n1,-,-,-,2.4
O=C(COc1cccc2ccccc12)Nc1ccccc1CO,-,-,-,-
Oc1cccc(-c2cnc3c(Nc4ccccc4)nccn23)c1,-,-,-,-
COCCOC(=O)c1[nH]c2c(c1C)C(=O)CC(c1ccc(F)cc1)C2 (configuration not stated),35.2,-,-,-
Cc1cc(OCC(=O)Nc2ccc3oc(-c4ccccc4Br)nc3c2)cc(C)c1Cl,-,-,-,2.0
COc1ccc(-c2coc3cc(O)ccc3c2=O)c(O)c1O,-,-,80,-
CC(=O)N(C1=C(NCCO)C(=O)c2ccccc2C1=O)c1cccc(Br)c1,86,-,-,-
CCOC(=O)c1c(C)oc2ccc(N(C(C)=O)S(=O)(=O)c3ccc(F)cc3C)cc12,-,-,-,-
CCOc1ccc(N(CC(=O)Nc2ccccc2C)S(=O)(=O)c2c(C)noc2C)cc1,55.1,-,-,-
COc1ccc(C2=NOC(C(=O)NCc3ccc(F)cc3)C2)cc1OC (configuration not stated),50,-,-,-
COc1ccc(CC2(CCC(=O)NC(C)CO)CCC(=O)N2)c2ccccc12 (configuration not stated),-,-,-,-
Clc1ccc(/C=N/Nc2nncc3ccccc23)cc1Cl,-,-,-,-
COC(=O)c1cc(Nc2cc(OC)cc(OC)c2)c2cc(C)ccc2n1,41.2,-,-,-
Fc1ccc(Nc2nc3nonc3nc2Nc2ccc(F)cc2F)c(F)c1,89.7,-,-,-
COc1ccc(CC2(C)OC(c3cccs3)=NN2C(C)=O)cc1 (configuration not stated),36,-,-,-
CCOc1ccc(NC(=O)c2cc3cc(Br)cc(OC)c3oc2=O)cc1,-,-,-,-
O=C(c1ccccc1F)N1CCN(Cc2ccc(Br)cc2)CC1,-,-,-,-
COc1ccc(C2SCCN2S(=O)(=O)c2ccc(NC(C)=O)cc2)cc1OC (configuration not stated),-,-,-,1.9
SMILES,TEAD-YAP inh,GPR151 ag,MITF primary,FBW7 activator
CCOc1ccc2c(c1)C(C)=CC(C)(C)N2C(=O)CCl,-,-,-,-
CN1CCN(C(=O)c2ccc(-c3ccc(N4CCOCC4)cc3)nc2N(C)C)CC1,-,-,-,-
O=C1NC(=S)S/C1=C\c1cn(-c2ccccc2)nc1-c1cccnc1,-,-,-,-
CCOC(=O)c1cccc2c1NC(c1ccc(C(=O)O)cc1)C1CC=CC21 (configuration not stated),-,-,83,-
COC(=O)c1ccc(C2CC(=O)N3C(=C2C#N)SCC3(O)c2ccc(C)cc2)cc1 (configuration not stated),49,-,-,-
O=C(Nc1ccccc1)c1ccc2nc(NC(=O)C3CCCCC3)sc2c1,-,-,-,-
CC(=O)c1ccc(NS(=O)(=O)c2ccc3c(c2)OCC(=O)N3)cc1,-,-,-,-
CCOC(=O)c1c(N)sc(C(=O)Nc2ccc3c(c2)OCO3)c1C,78.9,-,-,-
CCN1/C(=C2/N=C(c3ccccc3)OC2=O)C=Cc2ccccc21,-,-,-,-
CCOC(=O)c1c(-c2ccccc2)csc1NC(=O)COc1ccccc1I,-,-,-,-
O=C1CSC(c2ccccc2Br)N1c1ccc(Cl)c(Cl)c1 (configuration not stated),-,-,-,-
Cc1ccc(Nc2nc(N)c3ccccc3n2)cc1Cl,35.4,-,-,-
CCN1/C(=C/c2cccc[n+]2C)C=Cc2ccc(C)cc21,74.6,-,-,-
Cc1ccc(C(=O)Nc2noc3ccccc23)cc1,76,-,-,-
COc1ccc(-c2nnc3n2N=C(c2ccc4c(c2)OCCO4)CS3)cc1,46,-,-,-
COc1ccc(/C=C2/C(=O)NC(=O)N(Cc3ccco3)C2=O)cc1OC,-,-,-,-
